Bioassay records as filed in PubChem.
FLuc counter = qHTS profiling assay for firefly luciferase inhibitor/activator using purifed enzyme and Km concentrations of substrates (counterscreen for miR-21 project). purified FLuc, Km substrates, luminescence inhibition. hit rate 6.9% among 360,000. Potency, µM (top dose mostly 57.5 µM), for the others: top-dose activity change, negative = inhibition, usual class: inhibitors;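 also: plate controls were vehicle for no effect and reference inhibitor for full effect; nearly all actives have a fitted effect of over 55% in size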
Target sequence (P08659 whole entry, looked up): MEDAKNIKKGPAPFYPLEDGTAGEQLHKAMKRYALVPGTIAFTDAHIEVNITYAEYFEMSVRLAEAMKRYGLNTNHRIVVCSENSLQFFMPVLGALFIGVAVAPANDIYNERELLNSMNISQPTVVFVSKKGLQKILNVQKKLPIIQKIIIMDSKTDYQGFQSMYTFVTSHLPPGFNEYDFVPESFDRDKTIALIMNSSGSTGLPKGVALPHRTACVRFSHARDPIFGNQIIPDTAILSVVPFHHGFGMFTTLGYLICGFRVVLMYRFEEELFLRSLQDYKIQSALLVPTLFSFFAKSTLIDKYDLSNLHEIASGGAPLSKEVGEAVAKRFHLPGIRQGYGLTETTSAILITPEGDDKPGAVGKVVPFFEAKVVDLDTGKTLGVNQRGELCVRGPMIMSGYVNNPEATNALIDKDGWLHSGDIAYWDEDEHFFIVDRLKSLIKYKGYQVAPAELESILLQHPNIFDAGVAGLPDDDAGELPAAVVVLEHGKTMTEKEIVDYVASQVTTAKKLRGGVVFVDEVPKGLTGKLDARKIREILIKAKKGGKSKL
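Purified P. pyralis luciferase (10nM final) with 10uM D-luciferin and 10uM ATP (Km levels) in 50mM Tris acetate pH 7.5, 10mM Mg acetate, 0.01% Tween-20, 0.05% BSA; qHTS 6-point titration, ~60 µM downward; luminescence read.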
ELG1 genotox = qHTS screen for small molecules that induce genotoxicity in human embryonic kidney (HEK293T) cells expressing luciferase-tagged ELG1 | hit rate 1.3% among 330,000 | Potency, µM (top dose mostly 46 µM), for the others: top-dose activity change, positive = activation, most hits filed as activators | HEK293T ELG1-luciferase reporter, luminescence, 16 h; also: % of control where 0% means no effect; nearly all actives have a fitted effect of over 60% in size
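Screening used a luciferase reporter fused to human ELG1 in HEK293T cells. Luminescence was read on a CCD plate imager after 16 hr exposure and 30 min ONE-Glo incubation.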
NPC1 prom act = qHTS Assay for NPC1 Promoter Activators. Huh7 NPC1 promoter luciferase reporter, 24 h. Potency, µM (highest dose often 9.22 µM), inactives show at the highest dose activation, most hits filed as activators. hit rate 2.4% among 320,000. AID 485313, 2010; also: % of control where 0% means no effect; nearly all actives have a fitted effect of over 60% in size
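Luciferase expression driven by the NPC1 promoter was measured in stably transfected Huh7 cells after a 24 h compound incubation, using a luciferase reagent and a luminescence read.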
Rab9 prom act = qHTS Assay for Rab9 Promoter Activators | Huh7 Rab9 promoter-luciferase reporter, luminescence, 24 h | Potency, µM (top dose mostly 9.22 µM), for the others: at the highest dose activation, negative = inhibition, actives largely listed as activators | hit rate 2.8% among 320,000 | AID 485297, 2010; also: % of control where 0% means no effect; nearly all actives have a fitted effect of over 60% in size
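Luminescence from Amplite-detected luciferase (10 minutes, ambient) reports Rab9 promoter activation. Before that, stable Rab9-luciferase Huh7 cells (1500/well, reduced-serum OP-MEM I plus 10% FBS) were exposed to compound for 24 hours at 37C.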
SMN2 splice enh = qHTS Assay for Enhancers of SMN2 Splice Variant Expression; HEK293 SMN2-luciferase splicing reporter, luminescence, 30-36 h; Potency, µM (top dose mostly 46.1 µM), without a hit: at the highest dose activity change, positive = activation, hits mostly activators; hit rate 2.8% among 210,000; AID 1458, 2008; also: % of control where 0% means no effect; nearly all actives have a fitted effect of over 55% in size
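HEK293 cells carry an SMN2 […]–luciferase reporter in which exon 7 inclusion puts luciferase in frame. Cells were plated 10-12 h before compound addition, then incubated 30-36 h at 37C. ONE-Glo luminescence was read; sodium butyrate at 4.5 mM final served as control.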
The depositor's hits bear a star; ? = inconclusive; / = no result given. This is a sample that favours compounds with a hit; in the whole collection about 7.4% have one here. Calls follow the shape of the dose curve; as a rule, active = well fitted curve in the direction sought with a large enough effect; inconclusive = small, poorly fitted or top-dose-only effect, or another doubt; inactive = no such curve, though single readings can be large; an effect the other way counts as inactive or inconclusive. Potency is read from the fitted curve at half-maximal effect.

SMILES	FLuc counter	ELG1 genotox	NPC1 prom act	Rab9 prom act	SMN2 splice enh
Cc1cccnc1NC(=O)Nc1ccc(Cl)cc1	4.3µM*	?	-8%	4µM*	/
CCN1C(=O)/C(=C\c2cccc(OC(=O)c3ccco3)c2)SC1=S	5%	4%	-6%	4%	/
CC1(c2ccc(OC(F)F)cc2)NC(=O)N(CC(=O)Nc2ccccc2)C1=O (stereo not given)	-8%	8%	-3%	3%	/
Cc1ccc(C2CCN(C(=S)Nc3cccc(C)c3)C2)cc1 (stereo not given)	?	4%	3%	-7%	/
CCN(CC)S(=O)(=O)c1cc(C(=O)Nc2ccccc2C(=O)O)ccc1OC	6µM*	5%	16%	0%	10%
CC1CCc2nc3ccccc3c(C(=O)OCC(=O)N3CCc4ccccc43)c2C1 (stereo not given)	4.8µM*	-11%	0%	-1%	2%
CC(C)(C)c1ccc(SCCc2cccnc2)cc1	5.4µM*	?	2µM*	3.5µM*	/
Cc1cccc(NC(=O)c2cnc3sccn3c2=O)c1	3.4µM*	?	0.89µM*	0.45µM*	/
COc1ccc(NC(=O)CSc2nnc(NC(=O)c3ccccc3C(=O)O)s2)cc1	27µM*	-2%	-1%	-5%	/
COc1ccc(C(=O)N2CCC3(CCCN(CC(C)C)C3)CC2)cc1	/	/	/	/	-3%
COc1ccccc1CNC(=O)CCC1N=C2c3ccccc3N=C(SCc3ccc(C)cc3)N2C1=O (stereo not given)	-2%	/	/	/	/
O=C(OCC#CCSc1nnc(-c2ccc(Br)cc2)o1)c1cccs1	?	8%	-5%	-2%	-45%
Cc1ccc(NC(=O)CSc2nccn2Cc2ccco2)c(C)c1	4.3µM*	5.2µM*	0.89µM*	0.63µM*	/
COc1ccc(NC(=O)c2ccc3c(c2)N(C)CCS3)cc1	3.4µM*	?	2µM*	4µM*	/
CN(C(=O)c1ccncc1)c1nnc(-c2ccccn2)s1	17µM*	?	23%	?	?
COc1ccc(/C=C/C(=O)O)cc1	/	-1%	/	/	/
Cc1cc(Cl)ccc1OCc1nnc(-c2ccccc2C)o1	?	?	?	4µM*	/
CSCCOC(=O)COc1ccc(/C=N/NC(=O)c2nn(C)cc2Cl)cc1	13µM*	3%	-5%	-7%	-22%
COc1ccc(C(CNC(=O)c2cccc3cccnc23)N(C)C)cc1 (stereo not given)	1%	2%	-3%	-10%	/
Cc1ccc(NC(=O)CC2Sc3ccccc3NC2=O)c(Br)c1 (stereo not given)	-5%	/	/	/	-2%
Oc1ccc(C23CC4CC(CC(C4)C2)C3)cc1O	15µM*	2%	2%	5%	/
CCN1CC(CNCc2cn(-c3ccc(OC)cc3)nc2-c2ccccc2Cl)CC1=O (stereo not given)	?	0%	-6%	3%	/
COCCn1c(C)cc(C2=NNC(=Nc3ccccc3F)SC2)c1C	0.54µM*	?	?	0%	-31%
COc1ccc(-n2c(SCC(=O)Nc3cccc(S(N)(=O)=O)c3)nc3ccccc3c2=O)cc1OC	0%	2%	-1%	1%	/
C/C(=N\NC(=O)c1ccc(CSc2nncn2C)cc1)c1cccs1	24µM*	?	?	3.5µM*	13µM*
SMILES	FLuc counter	ELG1 genotox	NPC1 prom act	Rab9 prom act	SMN2 splice enh
O=C(CC1N=C2c3ccccc3N=C(SCc3ccc(F)cc3)N2C1=O)NCc1ccco1 (stereo not given)	-17%	24%	-2%	-2%	?
CC(/C=N/NC(=O)c1ccccn1)=C\c1ccco1	3.8µM*	?	1.4µM*	1.4µM*	/
COC(=O)c1ccc(N=Nc2c(C)[nH]n(-c3ccccc3)c2=O)cc1	-7%	-5%	1%	-2%	/
O=C(Nc1nnc(-c2ccncc2)o1)c1ccccc1	?	3%	9%	11%	21%
CCN(CC(=O)Nc1ccc(NC(C)=O)cc1)C(=O)C1COc2ccccc2O1 (stereo not given)	3%	3%	1%	1%	/
COCCOCCn1c(/C=C/c2ccccc2)nc2ccccc21	1.7µM*	?	1.4µM*	1.4µM*	13µM*
COc1ccc(C(=O)Nc2ccccc2C(=O)NC(Cc2ccc(O)cc2)C(=O)NNC(=O)c2ccccc2)cc1 (stereo not given)	4.8µM*	-5%	-1%	0%	22%
Cc1cc(C(=O)COc2cccnc2[N+](=O)[O-])c(C)n1Cc1cccs1	24µM*	?	-2%	2%	-38%
CCN(CC(=O)Nc1c(F)cccc1F)C(=O)c1cc(C)oc1C	5%	0%	-12%	-7%	/
c1ccc(-n2ncc3c(NCc4cccnc4)ncnc32)cc1	17µM*	?	?	?	38%
CN1CCN(CCc2nc3cc(NC(=O)c4ccco4)ccc3n2C)CC1	4%	2%	-3%	1%	/
O=C(Nc1ccc(OCc2ccccc2)cc1)c1ccccc1	1%	16%	?	?	?
O=C(/C=C/c1ccc2c(c1)OCO2)N1CCOCC1	17µM*	11%	19%	26%	/
NC(=O)CSc1nc2sc(-c3ccccc3)cc2c(=O)n1N	?	13%	15%	24%	9%
Cc1ccccc1Nc1c(-c2cccs2)nc2cccc(C)n12	-17%	/	/	/	-2%
Cc1ccc(C(=O)NCCc2csc(C)n2)cc1	9.5µM*	18µM*	?	3.2µM*	14µM*
CC1CCCC(C)N1C(=O)COC(=O)c1cccs1 (stereo not given)	/	0%	/	/	/
O=C(Nc1cccc(Oc2ccc3c(c2)C(=O)NC3=O)c1)c1cccs1	-11%	-1%	0%	1%	1%
O=C(c1ccco1)N1CCN(c2ncnc3c2oc2ccccc23)CC1	24µM*	?	-2%	2%	4%
CC(C)CC(=O)Nc1c2c(nn1-c1cccc(Cl)c1)CS(=O)(=O)C2	2%	-3%	-1%	-7%	/
O=C(Nc1ccc(Br)cc1)c1ccccc1Br	11µM*	?	1.4µM*	3.2µM*	/
O=C(c1cc(-c2cccs2)on1)N1CCN(c2ccccc2)CC1	17µM*	0%	-2%	2%	3%
COc1ccc2c(c1)c1c(c(=O)n(-c3cccc(C)c3)c(=O)n1CC(=O)NCc1ccc(C)cc1)n2C	0%	/	/	/	/
CC(=O)c1ccc(NS(=O)(=O)c2ccc(N/C=C/C(=O)c3ccc(F)cc3)cc2)cc1	?	1%	5%	7%	/
O=C(C1CCCCC1)N(Cc1cccnc1)c1nc2c(F)cc(F)cc2s1	5%	/	/	/	/
SMILES	FLuc counter	ELG1 genotox	NPC1 prom act	Rab9 prom act	SMN2 splice enh
Clc1ccc(OCc2cnc(Cl)s2)cc1	15µM*	8%	-2%	11%	-4%
CCCCN1C(=O)N(c2nnc(C(C)(C)C)s2)C(O)C1c1ccc(C)cc1 (stereo not given)	-13%	-5%	0%	-1%	/
CC1Cc2ccccc2N1c1ncnc2nc[nH]c12 (stereo not given)	21µM*	2%	22%	13%	29%
CCCc1ccc(OCc2ccc(C(=O)OC)o2)c(OC)c1	15µM*	10µM*	1.4µM*	1.8µM*	?
CCN(CC)CCCNC(=O)c1cn(CC)c2ccc(S(=O)(=O)N3CCC(C)CC3)cc2c1=O	6%	/	/	/	-1%
COc1ccc(NC(=S)N2CCC(C(=O)c3ccc(OC)cc3)CC2)cc1	12µM*	-12%	-1%	0%	/
